An excerpt weighted towards active compounds, which were near 19% of everything screened.
BCR signal inh: inhibitors of chronic active B-cell receptor signaling. ABC-DLBCL IkBa-CBG/CBR reporter, luminescence ratio, 4 h. Potency, µM (doses to about 46.1 µM), inactives show at the highest dose activity change, negative = inhibition, most hits filed as inhibitors. 340,000 tested, 0.05% active. AID 493014; active = well fitted inhibition curve with a large enough effect in the signal ratio, with a control signal flat, not every such curve was filed as active; inconclusive = small, poorly fitted or top-dose-only effect, or effect the other way, or a change in a side signal; the % refers to the signal ratio;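 note: potency is the fitted concentration of half-maximal effect; plate controls were basal doxycycline-induced cells for no effect and cells given 10 µM MG132 for full effect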
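Cell line TMD8 (human ABC DLBCL), stably expressing tet-inducible CBG68-IkBa fusion and CBR; IMDM/0.5% FBS; cpd up to 46 uM; dox induction, 4 h, 37C/5% CO2; dual luminescence; green/red ratio; MG132 control.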
DT40 TDP1 CPT: DT40-hTDP1 cell growth loss with CPT; 420,000 tested, 12% active; chicken DT40 Tdp1-/-;hTDP1 cells + 20 nM CPT, ATP luminescence, 48 h; Potency, µM (titrated, usually from 46.2 µM), for inactives: at the highest dose activity change, negative = growth inhibition, usual class: inhibitors; note: potency is the fitted concentration of half-maximal effect; % is set by controls: 0 for no effect and ±100 for the full control effect; nearly all actives have a fitted effect of over 55% in size
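Chicken DT40 Tdp1-/- cells complemented with human TDP1, 400 cells/well, exposed to compounds plus 20 nM camptothecin for at least 48 h at 37 C; viability read as ATP content by CellTiter-Glo luminescence.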
IL1B secr inh: inflammasome signaling inhibition, IL-1 beta readout; AID 743279; 360,000 tested, 4.7% active; activity change, % at 57.5 µM; THP-1 LPS/ATP IL-1B secretion, AlphaLISA, 16 h; hits give low values; in the data active = activity change below about -50%; inconclusive = mostly about -30% to -49%; note: % is set by controls: 0 for no effect and ±100 for the full control effect
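Secreted IL-1B measured by AlphaLISA bead assay after 16 h compound exposure of THP-1 cells; compounds (final up to 57.5 uM) added 1 h before LPS (250 ng/mL) and ATP (1.25 mM) stimulation; lower signal means less secretion.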
TDP1 cell noCPT: qHTS for Inhibitors of human tyrosyl-DNA phosphodiesterase 1 (TDP1): qHTS in cells in absence of CPT. Potency, µM (series often up to 46.2 µM), without a hit: at the highest dose activity change, negative = growth inhibition, actives largely listed as inhibitors. DT40 Tdp1-/- hTDP1 cells, no CPT, ATP luminescence, 48 h. 420,000 tested, 15% active; note: potency is the fitted concentration of half-maximal effect; % is set by controls: 0 for no effect and ±100 for the full control effect; nearly all actives have a fitted effect of over 55% in size
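Cells were dispensed at 400 per well, compounds added by pin tool, plates incubated ≥48 hr at 37 °C, then CellTiter-Glo added for 30 min at room temperature before luminescence reading. Line: DT40 Tdp1-/- complemented with hTDP1; camptothecin omitted.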
SW480 rerep: induces DNA re-replication in SW480 colon adenocarcinoma cells; AID 624297; SW480 DNA re-replication, Hoechst DNA content imaging, 48 h; Potency, µM (series often up to 46.1 µM), for the others: at the highest dose re-replication activation, hits mostly activators; 340,000 tested, 1.8% active; note: potency is the fitted concentration of half-maximal effect; % of control where 0% means no effect; nearly all actives have a fitted effect of over 55% in size
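250 cells/well; 23 nL cpd via pin tool; 48 hr, 37 C, 5% CO2; Hoechst 40 min; imager read of total nuclear intensity, ex 405/em 500-530 nm.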
MCF10A rereplic: inducers of DNA re-replication in MCF 10A breast cells; MCF 10A DNA re-replication, Hoechst nuclear intensity, 48 h; Potency, µM (doses to about 46.1 µM), for the others: at the highest dose activity, positive = re-replication, hits mostly activators; 350,000 tested, 2.9% active; note: potency is the fitted concentration of half-maximal effect; % of control where 0% means no effect; nearly all actives have a fitted effect of over 50% in size
* hit, by the source's call; u = inconclusive; x = not tested or not shown; ! = a repeat was not active; [ ] = remark or other dose. Unless noted, calls come from the whole dose curve; as a rule, active = well fitted curve in the direction sought with a large enough effect; inconclusive = small, poorly fitted or top-dose-only effect, or another doubt; inactive = no such curve, though single readings can be large; an effect the other way counts as inactive or inconclusive.

SMILES	BCR signal inh	DT40 TDP1 CPT	IL1B secr inh	TDP1 cell noCPT	SW480 rerep	MCF10A rereplic
O=C(CSc1nc2ccc(NC(=O)c3ccccc3C(=O)O)cc2s1)Nc1c(Cl)cccc1Cl	0%	2%	24	6%	-2%	5%
Cc1oc(C)c2c(=O)cc(-c3ccc4c(c3)OCO4)cc(OC(=O)c3ccccc3Br)c12	x	16µM*	x	u	x	x
COC(=O)N/N=C(\C)c1ccc(C)c([N+](=O)[O-])c1	2%	-12%	-4	u	-2%	3%
CCC(CC)C(=O)N(CCc1ccc(OC)cc1)Cc1nc2ccccc2c(=O)[nH]1	-6%	23µM*	-54*	21µM*	21µM*	23µM*
Cc1ccc(N(CC(=O)N2CCCCCC2)S(C)(=O)=O)c(C)c1	x	-9%	-9	-14%	x	x
CN(C1CCCCC1)S(=O)(=O)c1ccc2c(c1)c(=O)c(C(=O)N1CCN(c3ccccc3)CC1)cn2C	x	-11%	x	0%	x	x
O=C(c1ccc2c(c1)OCCO2)N(Cc1cccnc1)c1nc2c(F)cccc2s1	x	21µM*	x	u	x	x
COc1cccc(N2CCN(C(=O)C3CCN(S(=O)(=O)c4ccc5c(c4)CC(C)N5C(C)=O)CC3)CC2)c1 (stereo not drawn)	0%	u	10	u	-41%	0%
COCCCn1c(=N)c(C(=O)NCC2CCCO2)cc2c(=O)n3ccccc3nc21 (stereo not drawn)	-1%	0%	-24	-11%	6.5µM*	12µM*
CCN(CC(=O)NCc1ccc(F)cc1)Cc1nc2ccccc2c(=O)[nH]1	1%	0%	12	-18%	4%	0%
CCOc1cc(C(=S)N2CCOCC2)ccc1OS(=O)(=O)c1ccc(NC(C)=O)cc1	-3%	10µM*	-53*	16µM*	u	25%
COc1nc(=O)n(C2C=CC(=O)O2)cc1F (stereo not drawn)	x	2.3µM*	0	2.3µM*	x	x
CC(C)(C)OC(=O)NCCc1nnc(SCc2ccccc2Cl)o1	-4%	-24%	9	u	1%	12%
Cc1ccc(CNC(=O)c2ccc(N3CCC4(CC3)CC(c3cccc(Br)c3)=NO4)c(N)c2)cc1	1%	6.5µM*	19	5.8µM*	19%	u
COc1cc(C(=O)NCC(=O)OCCN2C(=O)c3ccccc3C2=O)cc(OC)c1OC	-16%	-12%	14	5%	u	13%
COC(=O)CN1C(=O)CSc2ccc(S(=O)(=O)Nc3cccc(Cl)c3C)cc21	x	-3%	x	u	x	x
COc1ccc(N(CC(=O)Nc2ccccc2Cl)S(=O)(=O)c2ccc(C)cc2)cc1OC	-6%	-20%	u	-13%	3.3µM*	u
Cc1ccc(Cn2c(SCCN3CCCCC3)nc3c2c(=O)n(C)c(=O)n3C)cc1	-1%	u	-9	15µM*	10%	u
CC1=C(C(=O)OC(C)C)C(c2ccco2)NC(=O)N1 (stereo not drawn)	2%	-16%	15	-13%	-2%[9.22 µM]	-10%
NC(=O)c1sc(-c2ccsc2)cc1NS(=O)(=O)c1ccc(C(F)(F)F)cc1	0%	-24%	x	u	1%	u
CCn1c(SCC(=O)Nc2cc(C)ccc2C)nc2c(c1=O)SC(C)C2 (stereo not drawn)	-1%	0%	0	-24%	4%	17%
CN(C)CCCNC(=O)c1ccc(Cl)c(S(=O)(=O)N2CCCCCC2)c1	0%	10µM*	3	u	-4%	0%
CC(C)(C)c1ccc(S(=O)(=O)Nc2ccc(C(O)(C(F)(F)F)C(F)(F)F)cc2)cc1	x	16µM*	-17	16µM*	x	x
Cc1cc(NC(=O)c2cccnc2Cl)ccc1NC(=O)c1cc2ccccc2o1	u	9.2µM*	-7	10µM*	-9%	u
O=C(CSc1nnc2[nH]c(=O)cc(-c3ccccc3)n12)Nc1ccc(OC(F)(F)F)cc1	1%	-4%	x	5%	x	x
SMILES	BCR signal inh	DT40 TDP1 CPT	IL1B secr inh	TDP1 cell noCPT	SW480 rerep	MCF10A rereplic
CC1CCCCN1C(=O)CSc1nc2ccccc2nc1Cc1ccc(Cl)cc1 (stereo not drawn)	x	18µM*	x	u	x	x
Cc1ccc(C(=O)NCC(=O)OCC(=O)c2ccc3ccccc3c2)cc1	x	-14%	x	-15%	x	x
CCOc1ccc(C(=O)Nc2cccc(C(=O)OCc3cc(=O)n4cc(C)sc4n3)c2)cc1	x	4%	x	-4%	x	x
Cc1ccc(C)c(-c2cc(C(=O)NNC(=S)NCC(C)C)c3ccccc3n2)c1	23%	2%	13	-20%	-4%	u
COc1ccc(C(N)c2csc(Nc3ncccn3)n2)cc1 (stereo not drawn)	x	u	-10	u	x	x
CN(C1CCCCC1)S(=O)(=O)c1cn(C)c(=O)n(C)c1=O	1%	-14%	3	-12%	-7%	0%
Cc1c(C)n(CCCN(C)C)c2ncnc(Nc3ccccc3)c12	0%	14%	-27	23%	-21%	u
CC1=CC2=NC(=O)CC(C)(C(=O)N(CC(=O)NC3CCCC3)c3cc(C)cc(C)c3)N2C=C1 (stereo not drawn)	u	13µM*	-7	21µM*	-129%	-6%
CCOC(=O)C1CCN(C(=O)C(CC)c2ccccc2)CC1 (stereo not drawn)	0%	-2%	15	-26%	18µM*	-2%
Fc1ccccc1/C=N/Nc1ncnc2ccccc12	u	6.5µM*	28	15µM*	-1%	-3%
CC(C)=CCc1c(O)c(CC=C(C)C)c2c(c1O)C(=O)CC(c1ccc(O)cc1)O2 (stereo not drawn)	u	u	29	18µM*	6%	u
O=C(c1ccc(-n2c(SCc3cc(F)ccc3F)nc3ccccc3c2=O)cc1)N1CCOCC1	u	12µM*	5	26µM*	u	10%
CCn1cc(C(=O)N(C)CC(OC)OC)c(=O)c2cc(S(=O)(=O)N3CCOCC3)ccc21	2%	1%	7	2%	3%	1%

Source: PubChem (National Center for Advancing Translational Sciences (NCATS))
